Measurements: PubChem BioAssay (NCATS)
Where “and” joins values, the source holds several entries; their conditions need not be identical. Equal entries are not always repeated. Results filed as inconclusive are left out. Calls of active or inactive are those of the source. Calls follow the shape of the dose curve; as a rule, active = well fitted curve in the direction sought with a large enough effect; inconclusive = small, poorly fitted or top-dose-only effect, or another doubt; inactive = no such curve, though single readings can be large; an effect the other way counts as inactive or inconclusive.

What was measured:
[1] = qHTS assay for measurement of the activity of small molecule inhibitors on Zika virus induced Caspase-3 activity in human astrocytoma cells (AID 1224859)
Summary of the method: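 Human SNB-19 astrocytoma cells in RPMI 1640 with 10% FBS receive compound one hour ahead of Zika virus at 2 FFU/cell. After 6 h infection, caspase-3/7 activity is detected by Caspase-Glo luminescence.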

[2] = qHTS Screen of the MIPE 4.0 Collection Against Ewings Sarcoma (RDES) (AID 1259252); also: nearly all actives have a fitted effect of over 35% in size; also: potency is read from the fitted curve at half-maximal effect
Summary of the method: (§1)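 Viability screen: 48 h incubation at 37C, 95% humidity, 5% CO2 with serially titrated compound, followed by CellTiter-Glo readout.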

[3] = qHTS Screen of the MIPE 4.0 Collection Against Ewings Sarcoma (TC71) (AID 1259253); also: nearly all actives have a fitted effect of over 40% in size; also: potency is read from the fitted curve at half-maximal effect
Summary of the method: as §1

[4] = qHTS Screen of the MIPE 4.0 Collection Against Ewings Sarcoma (EW8) (AID 1259255); also: nearly all actives have a fitted effect of over 35% in size; also: potency is read from the fitted curve at half-maximal effect
Summary of the method: as §1

[5] = qHTS Screen of the MIPE 4.0 Collection Against Ewings Sarcoma (TC32) (AID 1259256); also: nearly all actives have a fitted effect of over 45% in size; also: potency is read from the fitted curve at half-maximal effect
Summary of the method: as §1

[6] = Identifying Small Molecule Inhibitors of Pancreatic Cancer Stem Cells (SN12C, Adherent) (AID 1259358);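 also: cell survival measured after 48 h of compound exposure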; also: potency is read from the fitted curve at half-maximal effect
Summary of the method: (§2)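 Monolayer and spheroid cultures are compared. Spheroids form over 14 days in stem cell medium on hydrogel-coated low-attachment plates, then are exposed to compound for 48 h before CellTiter-Glo luminescence.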

[7] = Identifying Small Molecule Inhibitors of Pancreatic Cancer Stem Cells (Panc1, Spheroid) (AID 1259359);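 also: potency is read from the fitted curve at half-maximal effect; compound exposure lasted 48 h before reading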
Summary of the method: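 Luminescent ATP readout (CellTiter-Glo) quantifies surviving cells after a 48 h drug incubation. Normalization uses DMSO wells as no inhibition and media-only wells as full inhibition; bortezomib served as positive control.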

[8] = Identifying Small Molecule Inhibitors of Pancreatic Cancer Stem Cells (A278, Adherent) (AID 1259361);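 also: viability read after 48 h compound exposure; nearly all actives have a fitted effect of over 35% in size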
Summary of the method: as §2

[9] = P-glycoprotein substrates identified in KB-3-1 adenocarcinoma cell line, qHTS therapeutic library screen (AID 1346986); also: nearly all actives have a fitted effect of over 60% in size;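 also: potency is read from the fitted curve at half-maximal effect; potency is for cytotoxicity meaning loss of cell viability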
Summary of the method: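 Viability by CellTiter-Glo after 72 h compound exposure at 37 degree C, 5% CO2. Cytotoxic call: curve class -1.1 to -2.4, maximum response >50%, AC50 < 10 uM, compared across KB-3-1 and P-gp-overexpressing KB-8-5-11.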

[10] = Identifying Small Molecule Inhibitors of Pancreatic Cancer Stem Cells (SN12C, Spheroid) (AID 1259360); settings: Potency: SN12C spheroid viability; also: potency is read from the fitted curve at half-maximal effect
Summary of the method: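 Endpoint: ATP-based luminescence, 48 h drug exposure. Bortezomib at 9.2 uM final as full-kill control; DMSO vehicle as negative control; activity normalized between vehicle and cell-free wells.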

[11] = P-glycoprotein substrates identified in KB-8-5-11 adenocarcinoma cell line, qHTS therapeutic library screen (AID 1346987); also: nearly all actives have a fitted effect of over 65% in size; also: potency is read from the fitted curve at half-maximal effect
Summary of the method: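 Human cervical adenocarcinoma KB-8-5-11 cells, selected in colchicine to over-express P-gp and assayed without it, were exposed for 72 h to titrated compounds. An ATP-based luminescent viability signal gave AC50.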

[12] = qHTS assay to identify small molecule inhibitors of chordoma cells - UCH-1 (AID 1259355); also: nearly all actives have a fitted effect of over 55% in size
Summary of the method: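 Screening used approved and investigational drugs in 15-point titration against 800 seeded cells per well. A fixed combination of auranofin with camptothecin, doxorubicin, rubitecan and topotecan followed compound addition, and growth was scored by CellTiter-Glo after 48hr.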

[13] = qHTS assay to identify small molecule inhibitors of chordoma cells - UCH-2 (AID 1259356); also: series mostly up to about 46 µM
[14] = NS1 protein of Zika virus - qHTS assay to identify small molecule inhibitors in human HEK 293 cells (AID 1347053); also: nearly all actives have a fitted effect of over 55% in size; also: potency is read from the fitted curve at half-maximal effect
Summary of the method: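 In this cell-based screen, HEK 293 cultures received compound for one hour before Zika MR766 at MOI = 0.5. NS1 was quantified 24 hours later by TR-FRET, normalized to virus-free wells and infected wells.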

| SMILES | Potency [1] | Potency [2] | Potency [3] | Potency [4] | Potency [5] | Potency [6] | Potency [7] | IC50 (viability decrease) [8] | Potency [9] | Potency [10] | Potency [11] | Potency [12] | outcome [13] | Potency [14] |
| --- | --- | --- | --- | --- | --- | --- | --- | --- | --- | --- | --- | --- | --- | --- |
| CCN(CC)CCCCNc1ncc2cc(-c3cc(OC)cc(OC)c3)c(NC(=O)NC(C)(C)C)nc2n1 | inactive | 20.9 µM (active) | 16.6 µM (active) | 18.7 µM (active) | 16.6 µM (active) | 14.8 µM (active) | 18.7 µM (active) | 5.26 µM (active) | 23.1 µM (active) |  |  |  |  |  |
| Cc1[nH]nc2ccc(-c3cncc(OC[C@@H](N)Cc4ccccc4)c3)cc12 | inactive | 2.09 µM (active) | 1.48 µM (active) | 0.833 µM (active) | 2.96 µM (active) | 7.43 µM (active) | 9.35 µM (active) |  |  | 18.7 µM (active) | 2.35 µM (active) and 1.16 µM (active) |  |  |  |
| COc1c(N2C[C@@H]3CCCN[C@H]3C2)c(F)cc2c(=O)c(C(=O)O)cn(C3CC3)c12 | inactive | inactive | inactive | inactive | inactive |  |  |  |  |  |  | inactive | inactive | inactive |
| c1ccc2c(CCNc3ccc(Nc4ccncc4)cc3)c[nH]c2c1 | inactive | 16.6 µM (active) | 14.8 µM (active) | 5.26 µM (active) | 5.26 µM (active) | 18.7 µM (active) |  | 16.6 µM (active) |  | 23.5 µM (active) |  |  |  |  |
| Cc1cnc(Nc2ccc(F)cc2Cl)nc1-c1c[nH]c(C(=O)N[C@H](CO)c2cccc(Cl)c2)c1 | inactive | 20.9 µM (active) | 18.7 µM (active) | 20.9 µM (active) | 23.5 µM (active) | 13.2 µM (active) |  | 11.8 µM (active) |  | 23.5 µM (active) | 23.5 µM (active) |  |  |  |
| CS(=O)(=O)N1CCN(Cc2cc3nc(-c4cccc5[nH]ncc45)nc(N4CCOCC4)c3s2)CC1 | inactive | 1.18 µM (active) | 5.9 µM (active) | 1.66 µM (active) | 0.418 µM (active) | 0.296 µM (active) |  | 0.372 µM (active) |  |  | 2.91 µM (active) |  |  |  |
| Cn1cc(-c2[nH]c3cc(NC(=O)[C@H](N)C4CCCCC4)cc4c3c2C=NNC4=O)cn1 | inactive | 0.833 µM (active) | 0.59 µM (active) | 0.372 µM (active) | 0.372 µM (active) | 14.8 µM (active) |  |  |  | 4.18 µM (active) | inactive |  |  | 0.332 µM (active) |
| C#Cc1cccc(Nc2ncnc3cc(OC)c(OCCCCCCC(=O)NO)cc23)c1 | inactive | 0.0209 µM (active) | 0.0743 µM (active) | 0.059 µM (active) | 0.0372 µM (active) | 14.8 µM (active) |  | 1.18 µM (active) |  |  | 10.5 µM (active) and 14.6 µM (active) |  |  | inactive |
| Fc1cc(-c2cccc3ncc(-c4cnn(C5CCNCC5)c4)nc23)cc(F)c1CN1CCOCC1 | inactive | 20.9 µM (active) | 20.9 µM (active) | 20.9 µM (active) | 18.7 µM (active) | 23.5 µM (active) |  |  |  |  | 20.9 µM (active) and 20.6 µM (active) |  |  | 20.9 µM (active) |
| CN1CCC(CNc2ccc3ncc(-c4cccc(OC(F)(F)F)c4)n3n2)CC1 | inactive | 16.6 µM (active) | 16.6 µM (active) | 10.5 µM (active) | 13.2 µM (active) | 20.9 µM (active) |  | 18.7 µM (active) | 20.6 µM (active) | 23.5 µM (active) | 13.2 µM (active) and 18.4 µM (active) |  |  | 16.6 µM (active) |
| CC(=O)OCCN1C(=O)c2c(C)nc3ccc(S(=O)(=O)N4CCOCC4)cc3c2C1=O | inactive | inactive | inactive | inactive | inactive | inactive |  |  | inactive | inactive | inactive |  |  | inactive |
| COc1cc2ncn(-c3cc(OCc4ccccc4C(F)(F)F)c(C(N)=O)s3)c2cc1OC | inactive | 4.18 µM (active) | 1.48 µM (active) | 1.32 µM (active) | 1.32 µM (active) | 1.05 µM (active) |  | 1.48 µM (active) |  | inactive | 0.935 µM (active) |  |  |  |
| O=C(c1ccc(Nc2nccc(-c3cc4ccccc4s3)n2)cc1)N1CCC(N2CCCC2)CC1 | inactive | 18.7 µM (active) | 18.7 µM (active) | 20.9 µM (active) | 20.9 µM (active) | 26.4 µM (active) |  | 18.7 µM (active) | 6.51 µM (active) | 23.5 µM (active) | 8.33 µM (active) and 16.4 µM (active) and 20.6 µM (active) |  |  | 6.62 µM (active) |
| CC(=O)SC[C@@H](C)C(=O)N1CCC[C@H]1C(=O)N[C@@H](Cc1ccccc1)C(=O)O | inactive | inactive | inactive | inactive | inactive | inactive |  |  |  | inactive | inactive |  |  |  |
